CRFR2-BP antag: antagonists of CRF-BP/CRF-R2 complex, primary screen, cell-based, HEK293, calcium dye fluorescence, uHTS; CRF-induced calcium fluorescence; hit rate 0.59% among 350,000; inhibition, % at 11.8 µM;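 active = inhibition of the ligand-induced calcium signal above about 50% at the single tested concentration, limit read from the data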
PfG6PD inh: PfG6PD enzyme inhibitors, primary screen, biochemical, fluorescence intensity, uHTS; hit rate 0.78% among 350,000; PfGluPho enzyme, NADPH resazurin-diaphorase fluorescence; inhibition, % at 20 µM;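 active = inhibition reaching at least a set limit at 20 µM in the primary screen, cut at about 59% in these data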
CRFR2-BP ag: agonists of CRF-BP/CRF-R2 complex, primary screen, cell-based, HEK293, calcium dye fluorescence, uHTS; calcium dye fluorescence (FLIPR); percent of saturating CRF peptide response; activation, % at 13.2 µM; hit rate 0.46% among 350,000;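 active = activation of at least 50%, plus an integration ratio under a set limit after plate pattern correction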
H9c2 protect: cardioprotection against H2O2-induced cell death, primary screen, uHTS, H9c2 cells, ATPLite luminescence | H9c2 cardiomyocytes, H2O2 injury protection, 2 h | protection from H2O2 cell death, % at 20 µM | hit rate 0.63% among 360,000;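 active = compounds giving at least 50% protection of heart cells from peroxide-induced death in the single-dose screen, raw or plate-pattern-corrected value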
FAS TE block: FAS thioesterase domain inhibitors, primary screen, biochemical, fluorescence intensity, uHTS. Fatty acid synthase (Homo sapiens), P49327. inhibition, % at 15 µM. recombinant FAS-TE, OMFH fluorogenic substrate, fluorescence endpoint. hit rate 0.67% among 360,000;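 active = compounds whose normalised, plate-corrected inhibition of enzyme fluorescence in the single-dose primary screen is 50% or more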
aDG glyco act: activators of alpha-DG glycosylation, primary screen, uHTS, Pro5-aDG cells, AlphaScreen; alpha-DG glycosylation AlphaScreen (IIH6); 0% Pro5, 100% B10-LARGE cell signal; activation, % at 10 µM; hit rate 0.22% among 360,000;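 active = activation of at least 8% versus controls, or a plate z-score of at least 8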;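 note: Pro5 are CHO cells carrying HIG-tagged alpha-DG that lacks glycosylation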
Large screens that a line does not name were inactive. Most compounds without a hit are left out; they make up all but 3.2% or so of the library.

COc1cccc(OCCCCSc2ncccn2)c1	none
CN(C)S(=O)(=O)c1cc(NC(=O)Cn2ccsc2=N)ccc1Cl	none
CN(C)c1ccc(NC(=O)COC(=O)Cn2nnc3ccccc32)cc1	CRFR2-BP antag 93.2
O=[N+]([O-])c1ccc(N/N=C/c2sc(N3CCOCC3)nc2-c2ccccc2)c(S(=O)(=O)Nc2ccccc2Cl)c1	CRFR2-BP ag 67
C/C(N)=C(/C#N)C(=O)CSc1nnc(Nc2ccccc2)s1	H9c2 protect 56.8
Cc1cc(C)c2c(ccc3ccccc32)n1	none
COc1cc(/C=C2\SC(=Nc3ccccc3)NC2=O)cc(Cl)c1O	CRFR2-BP ag 213
O=C(COc1cccc(Cl)c1)Nc1ccc(N2CCOCC2)cc1	CRFR2-BP antag 80
COc1cc(/C=C2\SC(=Nc3ccc(Cl)c(C(=O)O)c3)NC2=O)c(Br)c(Br)c1O	CRFR2-BP ag 201
COC(=O)/C=C/c1ccc(OC(=O)OC)c(OC(=O)OC)c1	H9c2 protect 62
N#CC(C#N)=NNc1ccc(S(=O)(=O)N2CCCCC2)cc1	CRFR2-BP antag 66.1, CRFR2-BP ag 98.8
COc1ccc(Cc2n[nH]c(=O)c3ccccc23)cc1OC	H9c2 protect 61.9
CCOC(=O)c1cnc(Nc2nc3ccccc3o2)nc1CSc1nnc(C)s1	H9c2 protect 60
C=CCC[C@@H](Cc1ccc(F)cc1)C(=O)OC[C@H](Cc1c[nH]c2ccccc12)NC(=O)[C@@H](CC=C)CC(=O)NCCO	CRFR2-BP ag 58
Cc1sc2ncnc(OCC(=O)NC(C)C)c2c1C	CRFR2-BP antag 90
CCc1ccc(N=C2NC(=O)/C(=C/c3cc(OC)c(O)c(OC)c3)S2)cc1	none
O=C(OCc1ccccc1Cl)c1cc([N+](=O)[O-])ccc1N1CCOCC1	none
Cc1ccc(CN2CCN(CC(=O)NCCCN3CCN(c4ccc(F)cc4)CC3)C2=O)cc1	none
CC(N=Cc1cccc(O)c1O)c1ccccc1 (stereo unspecified)	H9c2 protect 59
CN(c1ccc(Br)cc1)S(=O)(=O)c1ccc2[nH]cc(C(=O)NCCN3CCOCC3)c(=O)c2c1	none
Cc1ccc(-c2cc(C(=O)N/N=C/c3c(C)nn(-c4ccccc4)c3C)[nH]n2)cc1	none (no result: CRFR2-BP antag, PfG6PD inh, CRFR2-BP ag)
O=C(CN1C(=O)NC2(CCCc3ccccc32)C1=O)NCC(F)(F)F (stereo unspecified)	none
CCC(C)c1ccc(S(=O)(=O)N2CCN(CC(O)COCC3CCCO3)CC2)cc1 (stereo unspecified)	CRFR2-BP antag 64.3
Cc1nc2c(C(=O)NCCc3ccccc3)c[nH]n2c(=O)c1Cl	CRFR2-BP antag 51
O=C(/C=C/c1ccccc1)NCCSCc1ccc(Cl)cc1	none
CCN(CC)CCCNC1=C(Cl)C(=O)c2ccccc2C1=O	aDG glyco act 9.2
Cc1ccc(CNC(=O)c2ccc(N3CCC4(CC3)CC(c3cccc(Br)c3)=NO4)c(NC(=O)c3cccc(C)c3)c2)cc1	none
CC(=O)c1ccc(N2CCN(C(=O)c3cc(-c4cccnc4)nc4ccc(Br)cc34)CC2)cc1	H9c2 protect 53
O=C(CSc1n[nH]c(-c2ccncc2)n1)Nc1ccc(Cl)c(C(=O)O)c1	none
Cc1ccc(NC(=O)c2nc[nH]c2C(=O)NCCCCCCNC(=O)c2[nH]cnc2C(=O)Nc2ccc(C)cc2)cc1	H9c2 protect 81.3
O=C(CCCCC(=O)NN=Cc1ccccc1O)NN=Cc1ccccc1O	H9c2 protect 60
NS(=O)(=O)c1ccc(CCNS(=O)(=O)c2ccc(Cl)nc2)cc1	none
COc1ccc(-c2cc(-c3ccccc3)c(C#N)c(SCC(=O)O)n2)cc1	none
Cc1cccc(N2CCN(S(=O)(=O)c3ccc4c(c3)C(C)(C)C(=O)N4C)CC2)c1C	none
COc1cccc(/C=C/C(=O)OCC(=O)NCCc2ccccc2)c1	none
CCc1ccc(C(O)c2ncc(-c3cccc(C(F)(F)F)c3)[nH]2)cc1 (stereo unspecified)	none (no result: CRFR2-BP antag, PfG6PD inh, CRFR2-BP ag)
O=C(Nc1ccc(CN2CCOCC2)cc1)c1ccc(-c2cccc([N+](=O)[O-])c2)o1	H9c2 protect 62
O=C(Cn1nc(-c2ccccc2)c2ccccc2c1=O)Nc1ccc(O)cc1	none
O=C1Nc2ccccc2C(=O)N2C[C@@H](O)C[C@H]12	none
O=c1cc(C(F)(F)F)[nH]c2ccc(OC(F)(F)F)cc12	CRFR2-BP antag 69.3
CCC1(CC)NC(=O)N(CC(=O)OCC(=O)Nc2ccccc2[N+](=O)[O-])C1=O	H9c2 protect 70
CN(C)C(=O)c1ccc(-c2n[nH]c(=O)c3ccccc23)cc1	H9c2 protect 62.5
COC(=O)CCCC1=CC2=C(c3ccccc3)C(=O)C(C)(OC(=O)C3CCCC3)C(=O)C2=CN1CCN1CCOCC1 (stereo unspecified)	none
COC(=O)C1=NN(C(=O)c2cccc(Br)c2)C(O)(c2ccc(Cl)cc2)C1 (stereo unspecified)	CRFR2-BP ag 99
Cc1ccc(C(=O)NCC(=O)OC(C)C(=O)Nc2ccc(N(C)C)cc2)cc1C (stereo unspecified)	none
Cc1cc(O)c(C2(O)C(=O)Nc3cc(Br)ccc32)cc1C (stereo unspecified)	CRFR2-BP antag 121
Cc1ccc2cc(C)c(SCC(=O)Nc3cc(C)on3)nc2c1	none
CC1(C)c2[nH]c3ccccc3c2C[C@@H]2C(=O)N(Cc3ccccc3)C(=O)N21	none
O=c1[nH]ncn1-c1ccc(Br)cc1	none
O=C1OC(Nc2cc(Br)cc3cccnc23)c2ccccc21 (stereo unspecified)	aDG glyco act 7.4
CSCCC(NC(=O)c1cccc(C)c1)C(=O)NNC(=O)c1cccs1 (stereo unspecified)	CRFR2-BP antag 65.5
CCOC(=O)N1CCN(C(=O)CSc2nc3ccccc3c(=O)n2-c2ccccc2)CC1	H9c2 protect 52.1
Cc1ccc(S(=O)(=O)N2CCN(C(=O)c3ccc(-n4cncn4)c([N+](=O)[O-])c3)CC2)c(C)c1	none
CC1(C)C(=O)C=C(N2CCCCC2)c2ccccc21	none
CCOc1ccc(Cl)cc1S(=O)(=O)n1nnc2ccccc21	CRFR2-BP antag 107
COc1ccccc1OC(C)C(=O)Nc1nc(-c2ccc(S(=O)(=O)N3CCOCC3)cc2)cs1 (stereo unspecified)	none
COc1cc(NC(=O)CCN2CCN(C/C=C/c3ccccc3)CC2)cc(OC)c1	none
CCOC(=O)C1=C(C)Nc2ccc(C)cc2S1	none
CCOc1ccccc1NC(=O)CSc1nnc(CNC(=O)c2cccs2)o1	none
O=C(O)/C=C/C(=O)N(CC1CCCO1)C1CC(=O)N(c2c(Cl)cccc2Cl)C1=O (stereo unspecified)	none
COc1ccc(NC(=O)CCN2CCCCCC2)cc1	CRFR2-BP antag 80
CCN(CC(=O)Nc1c(F)cccc1F)C(=O)C1(c2ccccc2)CC1	none

Assay outcomes from PubChem.
